Bioassay records: PubChem, Broad Institute
STAT3 SMM: STAT3 binders, primary screen, biochemical, small molecule microarray, single point, set 2 | His-STAT3 binding, anti-His fluorescence | calls only | 17,000 compounds, 0.2% hits;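 active means compounds whose four printed spots each show fluorescence over background unusually high for their array block, chance value under 7%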
Target sequence (P40763 whole entry, looked up): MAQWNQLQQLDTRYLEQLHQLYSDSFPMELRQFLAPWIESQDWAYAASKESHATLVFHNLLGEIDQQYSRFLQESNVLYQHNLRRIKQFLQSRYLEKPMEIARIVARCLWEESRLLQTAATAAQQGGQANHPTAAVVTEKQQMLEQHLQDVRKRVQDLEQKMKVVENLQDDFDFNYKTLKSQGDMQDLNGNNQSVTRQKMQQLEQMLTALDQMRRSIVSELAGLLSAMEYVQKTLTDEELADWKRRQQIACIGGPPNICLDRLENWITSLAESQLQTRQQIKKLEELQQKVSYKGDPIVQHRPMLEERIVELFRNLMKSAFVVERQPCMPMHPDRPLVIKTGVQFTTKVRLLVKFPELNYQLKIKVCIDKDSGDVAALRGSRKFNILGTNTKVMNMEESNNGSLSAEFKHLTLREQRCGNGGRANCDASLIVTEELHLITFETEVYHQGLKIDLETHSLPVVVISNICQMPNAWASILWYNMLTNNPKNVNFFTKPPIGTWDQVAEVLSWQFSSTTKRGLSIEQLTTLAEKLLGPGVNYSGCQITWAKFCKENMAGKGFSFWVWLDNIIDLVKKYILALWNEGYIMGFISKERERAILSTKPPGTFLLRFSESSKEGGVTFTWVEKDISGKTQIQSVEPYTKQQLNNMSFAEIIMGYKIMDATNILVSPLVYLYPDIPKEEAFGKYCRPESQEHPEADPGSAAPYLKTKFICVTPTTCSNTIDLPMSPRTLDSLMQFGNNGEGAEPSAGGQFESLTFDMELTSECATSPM
NFkB binder: binders of NF-kB p50 subunit, primary screen, biochemical, small molecule microarray, anti-His fluorescence; Nuclear factor NF-kappa-B p105 subunit (Homo sapiens), P19838; anti-His fluorescence binding; calls only; 17,000 compounds, 1.3% hits; AID 624139, 2012;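 active means spot fluorescence over background significantly raised, with a chance value under 7% in all four replicate spots of the compound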;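 further: probe protein is his-tagged human p50 processed subunit at 1 µg/ml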
mut p53 SMM: binders of human mutant p53, primary screen, biochemical, small molecule microarray, anti-GST fluorescence | mutant tumor protein p53 (GST-tagged), Homo sapiens | small molecule microarray binding | calls only | 17,000 compounds, 0.4% hits | AID 624136, 2012;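 active means compounds whose four printed spots each glow above background more than chance allows, each with a p-value under 7%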
c-Myc SMM: binders of human c-Myc, primary screen, biochemical, small molecule microarray, anti-His fluorescence; Myc proto-oncogene protein (Homo sapiens), P01106; His-c-Myc binding; calls only; 17,000 compounds, 1.5% hits;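 active means spot fluorescence over background with P-value below 7% in all four replicate spots, showing protein binding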
Of the large screens only hits and unclear results are named; the others gave an inactive call. The list is not random: actives were taken first. Their share in the collection is about 2.5%.

C[C@]12CCC3C4(C=CC5(C=C4C(=O)c4cc6ccccc6s4)C[C@@H](O)CC[C@]35C)C1CC[C@@]2(O)CN1CCC(n2c(=O)[nH]c3ccccc32)CC1 (stereo partly drawn)	none
COC(=O)C(CC#Cc1ccc2c(c1)[C@]1(C(=O)N2)[C@H](C(N)=O)[C@H]2C(=O)O[C@H](c3ccccc3)[C@H](c3ccccc3)N2[C@@H]1c1ccc(OCCO)cc1)C(=O)OC	none
C=CCOC(=O)[C@@H]1[C@H]2C(=O)O[C@H](c3ccccc3)[C@H](c3ccccc3)N2[C@H](c2ccc(OCCOC(=O)[C@@H]3C[C@@H]4C(=O)N[C@@H](Cc5ccccc5)C(=O)N4[C@@H]3c3cccc(OCCO)c3)cc2)[C@@]12C(=O)Nc1ccc(I)cc12	NFkB binder active
O=C1O[C@H](c2ccccc2)[C@H](c2ccccc2)N2[C@H]1[C@@H](C(=O)N1CCCCCCC1)[C@]1(C(=O)Nc3ccc(C#CC4(O)CCCCCC4)cc31)[C@H]2c1ccccc1OCCO	mut p53 SMM active
CC1(C)CC[C@]2(C(=O)O)CC[C@]3(C)C(=CCC4[C@@]5(C)CC[C@H](O[C@@H]6O[C@H](C(=O)O)[C@@H](O[C@@H]7OC[C@@H](O)[C@H](O)[C@H]7O)[C@H](O)[C@H]6O)C(C)(C)C5CC[C@]43C)C2C1 (stereo partly drawn)	NFkB binder active, c-Myc SMM active
O=C1O[C@H](c2ccccc2)[C@H](c2ccccc2)N2[C@H]1[C@@H](C(=O)N1CCN(c3ncccn3)CC1)[C@]1(C(=O)Nc3ccc(C#CC4=CCCCC4)cc31)[C@H]2c1ccc(OCCO)cc1	none
C/C=C/C1=C(Cl)C(=O)[C@@H](O)[C@@]1(O)C(=O)OC	NFkB binder active
C=CCOC(=O)[C@H]1[C@@H]2C(=O)O[C@@H](c3ccccc3)[C@@H](c3ccccc3)N2[C@@H](c2ccc(OCCOC(=O)[C@H]3C[C@H]4C(=O)N5CCC[C@H]5C(=O)N4[C@H]3c3ccc(O)cc3)cc2)[C@]12C(=O)Nc1ccccc12	NFkB binder active
C=CCN1Cc2ccccc2[C@H]2OC(c3ccc(OCCCO)cc3)=N[C@@]2(Cc2ccccc2)C1=O	none
C[C@H](CO)N1C[C@H](C)[C@@H](CN(C)C(=O)Nc2cccc3ccccc23)OCCCC[C@H](C)Oc2ccc(NC(=O)c3ccncc3)cc2C1=O	NFkB binder active, c-Myc SMM active
